From PubChem BioAssay (Tox21)
Records with an inconclusive call do not appear. Entries that show only a call come without a potency. Active and inactive are the calls of the source. Calls come from the whole dose curve; as a rule, active = well fitted inhibition curve with a large enough effect in the repeat runs; inconclusive = weak or mixed curves; inactive = flat fitted curve, though single readings scatter.

What follows are molecules tested against Luciferin 4-monooxygenase (Photinus pyralis) (UniProt P08659) (assay: qHTS assay to identify small molecule inhibitors of firefly luciferase (AID 1224835; note: nearly all actives have a fitted effect of over 25% in size)). Conditions: purified P. pyralis luciferase, luminescence inhibition; series mostly up to 115 µM; activity change, negative = inhibition: at the top concentration.
Description: U.S. Tox21 Program National Center for Advancing Translational Sciences [NCATS] NIH Chemical Genomics Center [NCGC] U.S. Environmental Protection Agency [EPA] National Institutes of Environmental Health Sciences [NIEHS] National Toxicology Program [NTP] U.S. Food and Drug Administration [FDA] Tox21 Assay Overview: Firefly (Photinus pyralis) luciferase is one of the most commonly used transcriptional reporters. Firefly luciferase reporter-gene assays are generally considered one of the most sensitive assay types (Wood, 1995; Wood, 1998). However, it was initially observed, in 1991, by Thompson et al., that compounds that resemble the substrates of firefly luciferase (FLuc) can act as competitive inhibitors of the enzyme, and that these compounds, upon interaction with luciferase in the cell, can actually stabilize the protein and increase its half-life. Previous profiling work by other groups to determine the prevalence of compounds that affect FLuc enzymatic activity (PubChem AID 411) identified that ~3% of the MLSMR library (then at ~72K) inhibited FLuc. […] Thus the Tox21 10K library is profiled for activity against FLuc using a biochemical assay of purified FLuc and KM concentrations of FLuc substrates (D-luciferin and ATP).
These assay plates were then treated with 23nL of compound or DMSO using a Kalypsys pin tool, which allows for delivery of a 6-point interplate titration of each compound to the assay plate (quantitative HTS.) 1 uL of firefly luciferase mix (containing 50 mM Tris acetate, pH 7.6, 0.04 uM P. pyralis luciferase, 0.01% Tween, 0.05% BSA and dH2O) was then delivered by FRD to each well. Luciferase activity was then measured using a ViewLux CCD imager.

Luciferin 4-monooxygenase (Photinus pyralis), sequence (P08659 whole entry, looked up): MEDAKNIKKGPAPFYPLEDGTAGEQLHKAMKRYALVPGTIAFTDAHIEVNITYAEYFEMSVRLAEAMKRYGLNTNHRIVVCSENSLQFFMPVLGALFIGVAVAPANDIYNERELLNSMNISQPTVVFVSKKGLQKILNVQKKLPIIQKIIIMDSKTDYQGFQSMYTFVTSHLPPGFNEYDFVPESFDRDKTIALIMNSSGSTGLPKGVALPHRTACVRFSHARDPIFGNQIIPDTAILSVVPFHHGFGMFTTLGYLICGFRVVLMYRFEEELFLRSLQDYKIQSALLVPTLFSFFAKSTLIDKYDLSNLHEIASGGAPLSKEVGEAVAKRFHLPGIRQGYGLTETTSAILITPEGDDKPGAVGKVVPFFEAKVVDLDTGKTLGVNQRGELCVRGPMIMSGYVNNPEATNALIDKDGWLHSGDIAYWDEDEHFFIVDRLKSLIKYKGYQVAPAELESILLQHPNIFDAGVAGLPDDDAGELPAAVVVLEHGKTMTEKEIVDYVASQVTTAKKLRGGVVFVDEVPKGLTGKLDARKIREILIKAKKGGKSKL

SMILES | Potency | activity change, negative = inhibition
CC1(C)CC(N)CC(C)(CN)C1 (stereo not given) | inactive | –
C=C(C)C(=O)OCC(C)C | inactive | –
CC(C)(Oc1ccc(CCNC(=O)c2ccc(Cl)cc2)cc1)C(=O)O | 35.6 µM (active) | –
C=CCc1ccc(OC)c(OC)c1 | – | -9.07% (inactive)
CNC(=O)Oc1ccc2c(c1)[C@]1(C)CCN(C)[C@@H]1N2C | inactive | –
CCCCCCCC=O | inactive | –
CCc1ccccc1CC | inactive | –
C=CC[N+](C)(C)CC=C | inactive | –
COC(=O)CCCC(=O)OC | inactive | –
CC(C)(C#N)c1cc(Cn2cncn2)cc(C(C)(C)C#N)c1 | inactive | –
CN(C)c1ccc(Cc2ccc(N(C)C)cc2)cc1 | inactive | –
C[Si]1(C)O[Si](C)(C)O[Si](C)(C)O[Si](C)(C)O1 | inactive | –
Cc1ccc(C(C)C)c(O)c1 | inactive | –
C[C@]12CC[C@@H]3c4ccc(O)cc4CC[C@H]3[C@@H]1C[C@@H](O)[C@@H]2O | inactive | –
COc1ccc([N+](=O)[O-])cc1N | inactive | –
O=C(O)Cn1c(=O)n(Cc2ccc(Br)cc2F)c(=O)c2ccc(Cl)cc21 | inactive | –
CC(=O)Oc1ccc(C)cc1 | inactive | –
C=C(C)CNCC | inactive | –
CCOCCOCCOCCO | inactive | –
CCOC(=O)n1ccn(C)c1=S | inactive | –

SMILES | Potency | activity change, negative = inhibition
c1ccc2c(c1)Cc1ccccc1-2 | inactive | –
COc1ccc(CCC(C)=O)cc1 | inactive | –
CCCCCCCCCCCCCCCCO | inactive | –
CC(C)c1cccc(C(C)C)c1 | inactive | –
CC(=O)OCc1ccco1 | inactive | –
O=C(O)/C=C/C(=O)O | inactive | –
O=C1c2ccccc2CCc2ccccc21 | – | -13.4% [at 52.9 µM] (inactive)
CC(C)=CCl | inactive | –
COc1ccc(C)cc1N | inactive | –
CCCCCCCCCCN | inactive | –
CCCCCC(=O)O | inactive | –
O=C1C(c2[nH]c3ccccc3c2O)=Nc2ccccc21 | – | -2.53% (inactive)
CC(=O)CCC=C(C)C | inactive | –
CC(C)OP(=O)(CP(=O)(OC(C)C)OC(C)C)OC(C)C | inactive | –
CC(=O)CC(C)(C)O | inactive | –
CC(C)CC(C)O (stereo not given) | inactive | –
CCO[Si](CCC#N)(OCC)OCC | inactive | –
O=C1CCCC1 | inactive | –
O=C(O)c1ccccc1C(=O)O | inactive | –
CC1(C)OC[C@@H]2O[C@@]3(C(=O)O)OC(C)(C)O[C@H]3[C@@H]2O1 | inactive | –
